Results taken from PubChem BioAssay (NCI).
Compounds without any hit were thinned out: in the full panel of roughly 83,000, 20% have a hit.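 Single-concentration screen, 48 h exposure, 96-well plates. Endpoint: percent growth. Below 10 = active.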 Calls of active or inactive are those of the source.

Columns and labels:
Experiment in all cases: NCI-60 one-dose screen, 48 h (100 = growth as untreated, 0 = no growth, -100 = all killed)
Conditions in all cases: 10 µM unless noted
NCI-H23 lung = tested on: NCI-H23 lung
NCI-H226 lung = tested on: NCI-H226 lung
NCI-H322M lung = tested on: NCI-H322M lung
HOP-62 NSCLC = tested on: HOP-62 NSCLC
NCI-H460 lung = tested on: NCI-H460 lung
HOP-92 NSCLC = tested on: HOP-92 NSCLC
NCI-H522 lung = tested on: NCI-H522 lung
A549/ATCC NSCLC = tested on: A549/ATCC NSCLC
786-0 renal = tested on: 786-0 renal
COLO 205 colon = tested on: COLO 205 colon
DU-145 prostate = tested on: DU-145 prostate
K-562 leukemia = tested on: K-562 leukemia
MALME-3M melanoma = tested on: MALME-3M melanoma
MDA-MB-231 breast = tested on: MDA-MB-231 breast
RXF 393 renal = tested on: RXF 393 renal
SF-268 CNS = tested on: SF-268 CNS
SF-295 CNS = tested on: SF-295 CNS
SF-539 CNS = tested on: SF-539 CNS
UACC-257 melanoma = tested on: UACC-257 melanoma
M14 melanoma = tested on: M14 melanoma

Measured: growth

CC(=O)N(Cc1ccccc1)c1nc2ccc(O)c(CN(C)C)c2s1
inactive: NCI-H23 lung 96.7% | NCI-H226 lung 90.5% | NCI-H322M lung 103% | HOP-62 NSCLC 90.6% | NCI-H460 lung 100% | HOP-92 NSCLC 37.6% | NCI-H522 lung 90.2% | A549/ATCC NSCLC 98.4% | 786-0 renal 97.6% | COLO 205 colon 116% | DU-145 prostate 108% | K-562 leukemia 92.5% | MALME-3M melanoma 98.1% | MDA-MB-231 breast 96% | RXF 393 renal 98.2% | SF-268 CNS 94.6% | SF-295 CNS 92.6% | SF-539 CNS 97.2% | UACC-257 melanoma 102% | M14 melanoma 104%

Cc1ncc(C(=O)Nc2ccc(CN3CCN(C)CC3)c(C(F)(F)F)c2)cc1C#Cc1cnc(N)c2cnccc12
active: NCI-H23 lung 9.05% | HOP-62 NSCLC -21.8% | NCI-H460 lung -53.9% | NCI-H522 lung -0.528% | COLO 205 colon -27% | MALME-3M melanoma -26.1% | MDA-MB-231 breast -63.4% | RXF 393 renal -34.3% | SF-539 CNS -76.2% | UACC-257 melanoma -16.8% | M14 melanoma -78.5%
inactive: NCI-H226 lung 12.1% | NCI-H322M lung 14.8% | HOP-92 NSCLC 34.2% | A549/ATCC NSCLC 13.3% | 786-0 renal 14% | DU-145 prostate 13.5% | K-562 leukemia 25.1% | SF-268 CNS 14.6% | SF-295 CNS 23.6%

COC(=O)C1=C(C(=O)Nc2cccnc2)C2OC1(C(Cc1ccccc1)Oc1ccccc1)C1OC21 (stereo not given)
inactive: NCI-H23 lung 95.9% | NCI-H226 lung 88.4% | NCI-H322M lung 98.4% | HOP-62 NSCLC 93% | NCI-H460 lung 103% | A549/ATCC NSCLC 88.8% | 786-0 renal 49.7% | DU-145 prostate 72.8% | MDA-MB-231 breast 59.8% | RXF 393 renal 59.1% | SF-268 CNS 86.5% | SF-295 CNS 100% | SF-539 CNS 72% | UACC-257 melanoma 79.1% | M14 melanoma 11.7%
active: HOP-92 NSCLC -74.2% | NCI-H522 lung -48% | COLO 205 colon -46.9% | K-562 leukemia -48.4% | MALME-3M melanoma -74.7%

CCN(CC)CCN(CCN(CC)CC)c1ccccc1
inactive: NCI-H23 lung 93% | NCI-H226 lung 94.6% | NCI-H322M lung 103% | HOP-62 NSCLC 98.5% | NCI-H460 lung 107% | HOP-92 NSCLC 67.3% | NCI-H522 lung 79% | A549/ATCC NSCLC 93.1% | 786-0 renal 67.4% | COLO 205 colon 97.8% | DU-145 prostate 109% | K-562 leukemia 93% | MALME-3M melanoma 110% | MDA-MB-231 breast 89.6% | RXF 393 renal 90.8% | SF-268 CNS 97.7% | SF-295 CNS 111% | SF-539 CNS 87.6% | UACC-257 melanoma 93.1% | M14 melanoma 82.3%

Cn1cc(-c2csc(-c3cn(C)c4ccc(Br)cc34)n2)c2cnccc21
active: NCI-H23 lung -28.7% | NCI-H322M lung -32.6% | HOP-62 NSCLC -79% | NCI-H460 lung -76.4% | HOP-92 NSCLC -90.9% | NCI-H522 lung -67.5% | A549/ATCC NSCLC -75.1% | 786-0 renal -92.4% | COLO 205 colon -77.8% | DU-145 prostate -88.6% | K-562 leukemia -67% | MALME-3M melanoma -91.3% | MDA-MB-231 breast -84.7% | RXF 393 renal -87.2% | SF-268 CNS -73.8% | SF-295 CNS -78.2% | SF-539 CNS -93.1% | UACC-257 melanoma -23.2% | M14 melanoma -80.4%
inactive: NCI-H226 lung 102%

CN1C(=O)N(C)C2C1NC(=S)N2/N=C/C=C/c1ccccc1[N+](=O)[O-] (stereo not given)
active: NCI-H522 lung 9.84% | SF-295 CNS 9.8% | SF-539 CNS 2.83% | M14 melanoma 6.06%
inactive: NCI-H23 lung 38.2% | NCI-H226 lung 28.4% | NCI-H322M lung 49.3% | HOP-62 NSCLC 26.2% | NCI-H460 lung 12.6% | HOP-92 NSCLC 33.9% | A549/ATCC NSCLC 31.3% | 786-0 renal 26.6% | COLO 205 colon 14.3% | DU-145 prostate 18.7% | K-562 leukemia 14.7% | MALME-3M melanoma 54.4% | MDA-MB-231 breast 56.1% | RXF 393 renal 13.1% | SF-268 CNS 41.3% | UACC-257 melanoma 44.1%

COc1cc(C(=O)/C=C/c2ccc(N3CCN(C)CC3)cc2)cc(OC)c1OC
inactive: NCI-H23 lung 90% | NCI-H226 lung 101% | NCI-H322M lung 89.7% | HOP-62 NSCLC 91.4% | NCI-H460 lung 100% | HOP-92 NSCLC 98.5% | NCI-H522 lung 77.7% | A549/ATCC NSCLC 101% | 786-0 renal 106% | COLO 205 colon 91.3% | DU-145 prostate 104% | MALME-3M melanoma 86.3% | MDA-MB-231 breast 92% | RXF 393 renal 107% | SF-268 CNS 97.9% | SF-295 CNS 95.2% | SF-539 CNS 96.7% | UACC-257 melanoma 99.3% | M14 melanoma 94.8%
active: K-562 leukemia 2.23%

CCCCN1C(=O)/C(=c2\sc3n(c2=O)NC2C(N=3)N(CC)C(=O)N2CC)c2ccccc21 (stereo not given)
active: RXF 393 renal -0.314%
inactive: NCI-H23 lung 46.9% | NCI-H226 lung 70.4% | NCI-H322M lung 69.9% | HOP-62 NSCLC 71.7% | NCI-H460 lung 35.3% | HOP-92 NSCLC 60% | NCI-H522 lung 21.4% | A549/ATCC NSCLC 36.6% | 786-0 renal 53.6% | COLO 205 colon 24.9% | DU-145 prostate 20.6% | K-562 leukemia 14.6% | MALME-3M melanoma 57.6% | MDA-MB-231 breast 34.6% | SF-268 CNS 48.6% | SF-295 CNS 69.7% | SF-539 CNS 13.5% | UACC-257 melanoma 31% | M14 melanoma 25.3%
